Structures are written as SMILES. The source made the active and inactive calls. Rule for the calls: active = hit-call score of the fitted dose curve at least 0.9, where 1 is the maximum; inactive = score below 0.9.

This note sets out measurements from PubChem BioAssay (EPA / NIEHS).

Settings in all cases: mRNA level, 48 h; actives raise or lower the signal
Read-out in assay [1]: Glutathione S-Transferase (GSTA2), GSTA2 (gene 2939)
The assay can be described thus: LTEA_HepaRG_GSTA2: Life Technologies and Expression Analysis (LTEA) Assay for Glutathione S-Transferase (GSTA2) using HepaRG (AID 2283497). The method, boiled down:
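Oxidative-stress marker GSTA2 is quantified by TaqMan qRT-PCR in HepaRG cultures treated 48 h across an eight-point range to 100 uM. Expression is normalized to endogenous controls and compared with 0.5% DMSO vehicle.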

Read-out in assay [2]: Glutamate-cysteine ligase catalytic (GCLC), GCLC (gene 2729)
The assay can be described thus: LTEA_HepaRG_GCLC: Life Technologies and Expression Analysis (LTEA) Assay for Glutamate-cysteine ligase catalytic (GCLC) using HepaRG (AID 2283498). In short, it runs like this:
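Oxidative-stress marker GCLC is measured as mRNA change in human HepaRG liver cells after 48 h chemical treatment in 0.5% DMSO, eight concentrations from 100 uM. Activity is fitted bidirectionally against vehicle.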

Read-out in assay [3]: growth arrest and DNA damage 45 (GADD45G), GADD45G (gene 10912)
Description: LTEA_HepaRG_GADD45G: Life Technologies and Expression Analysis (LTEA) Assay for growth arrest and DNA damage 45 (GADD45G) using HepaRG (AID 2283499). In short, it runs like this: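 Differentiated human HepaRG cells in serum-free induction medium were exposed for 48 h to 8 half-log concentrations up to 100 uM in 0.5% DMSO, in duplicate. GADD45G mRNA was measured by TaqMan qRT-PCR, normalised to ACTB, GAPDH and POLR2A, and fitted bidirectionally against DMSO.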

Read-out in assay [4]: Glutamate-cysteine ligase regulatory (GCLM), GCLM (gene 2730)
Description: LTEA_HepaRG_GCLM: Life Technologies and Expression Analysis (LTEA) Assay for Glutamate-cysteine ligase regulatory (GCLM) using HepaRG (AID 2283500). The method, boiled down:
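HepaRG, 48 h dosing, 100 uM top, half-log x8, 0.5% DMSO vehicle. Readout: GCLM mRNA by TaqMan qRT-PCR, housekeeping-normalized (ACTB/GAPDH/POLR2A). Curves fit bidirectionally vs DMSO baseline.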

Read-out in assay [5]: Glutathione S-transferase M3 (GSTM3), GSTM3 (gene 2947)
The assay can be described thus: LTEA_HepaRG_GSTM3: Life Technologies and Expression Analysis (LTEA) Assay for Glutathione S-transferase M3 (GSTM3) using HepaRG (AID 2283501). In short, it runs like this:
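Differentiated HepaRG cells in serum-free induction medium were exposed in duplicate for 48 h to 8 half-log concentrations up to 100 uM in 0.5% DMSO. GSTM3 mRNA was measured by TaqMan qRT-PCR, normalized to ACTB/GAPDH/POLR2A, and fitted bidirectionally versus DMSO.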

Read-out in assay [6]: Heat shock 70 kDa protein 1 (HSPA1A), gene 3303
The assay can be described thus: LTEA_HepaRG_HSPA1A: Life Technologies and Expression Analysis (LTEA) Assay for Heat shock 70 kDa protein 1 (HSPA1A) using HepaRG (AID 2283502). The method, boiled down: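 HepaRG, 48 h exposure, 8-pt half-log CRC from 100 uM in 0.5% DMSO, duplicates. Readout: TaqMan qRT-PCR of HSPA1A mRNA, housekeeping-normalized (ACTB/GAPDH/POLR2A). Bidirectional fit vs 0.5% DMSO baseline.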

Read-out in assay [7]: Hypoxia-inducible factor 1-alpha (Homo sapiens) (UniProt Q16665)
Description: LTEA_HepaRG_HIF1A: Life Technologies and Expression Analysis (LTEA) Assay for Hypoxia-inducible factor 1 (HIF1A) Trancription factor using HepaRG (AID 2283503). In short, it runs like this: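 Gain- or loss-of-signal HIF1A mRNA changes are fitted against a DMSO baseline. HepaRG cultures receive eight concentrations, highest 100 uM, for 48 h in serum-free induction medium with 0.5% DMSO.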

Read-out in assay [8]: 3-Hydroxy-3-Methylglutaryl-CoA Synthase 2 (HMGCS2), HMGCS2 (gene 3158)
The assay can be described thus: LTEA_HepaRG_HMGCS2: Life Technologies and Expression Analysis (LTEA) Assay for 3-Hydroxy-3-Methylglutaryl-CoA Synthase 2 (HMGCS2) using HepaRG (AID 2283504). The method, boiled down: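 Differentiated human HepaRG cells were exposed in duplicate for 48 h in serum-free induction medium to eight concentrations (top 100 uM, half-log steps, 0.5% DMSO). HMGCS2 mRNA was quantified by TaqMan qRT-PCR, normalised to ACTB, GAPDH and POLR2A, then fitted bidirectionally against DMSO.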

Read-out in another assay: HGF (gene 3082)
The assay can be described thus: LTEA_HepaRG_HGF: Life Technologies and Expression Analysis (LTEA) Assay for Hepatocyte Growth Facto (HGF) using HepaRG (AID 2283505). In short, it runs like this: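 Differentiated human HepaRG cells in serum-free induction medium were exposed in duplicate for 48 h to eight concentrations (top 100 uM, half-log steps, 0.5% DMSO). HGF mRNA was quantified by qRT-PCR, normalized to ACTB, GAPDH and POLR2A.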

Read-out in assay [9]: Insulin Like Growth Factor 1 (IGF1), IGF1 (gene 3479)
Description: LTEA_HepaRG_IGF1: Life Technologies and Expression Analysis (LTEA) Assay for Insulin Like Growth Factor 1 (IGF1) using HepaRG (AID 2283506). The method, boiled down: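 qRT-PCR readout of IGF1 mRNA, normalized to three housekeeping genes, after 48 h chemical exposure of HepaRG cells. Concentrations: 8-point half-log series, top 100 uM, 0.5% DMSO vehicle. Gain or loss fitted against DMSO baseline.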

Read-out in assay [10]: Intercellular Adhesion Molecule 1 (ICAM1), ICAM1 (gene 3383)
Description: LTEA_HepaRG_ICAM1: Life Technologies and Expression Analysis (LTEA) Assay for Intercellular Adhesion Molecule 1 (ICAM1) using HepaRG (AID 2283507). In short, it runs like this: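 Differentiated HepaRG cells in serum-free induction medium were exposed in duplicate for 48 h to eight half-log concentrations up to 100 uM in 0.5% DMSO. Transcript levels were measured by qRT-PCR normalized to ACTB, GAPDH and POLR2A; bidirectional fits relative to DMSO.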

Read-out in assay [11]: Insulin-like growth factor-binding protein 1 (IGFBP1), IGFBP1 (gene 3484)
The assay can be described thus: LTEA_HepaRG_IGFBP1: Life Technologies and Expression Analysis (LTEA) Assay for Insulin-like growth factor-binding protein 1 (IGFBP1) using HepaRG (AID 2283508). In short, it runs like this: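 Differentiated human HepaRG cells in serum-free induction medium were exposed in duplicate for 48 h to eight concentrations, top 100 uM with half-log dilutions, in 0.5% DMSO. Transcript levels came from qRT-PCR normalised to ACTB, GAPDH and POLR2A, fitted bidirectionally against DMSO.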

Read-out in assay [12]: Interleukin 6 (IL6), IL6 (gene 3569)
The assay can be described thus: LTEA_HepaRG_IL6: Life Technologies and Expression Analysis (LTEA) Assay for Interleukin 6 (IL6) using HepaRG (AID 2283509). The method, boiled down: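 Changes in IL6 mRNA, up or down relative to 0.5% DMSO controls, were derived from concentration-response curves in human HepaRG cells treated for 48 h at up to 100 uM, with ACTB, GAPDH and POLR2A as normalizers.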

Read-out in assay [13]: Interleukin 6 Receptor (IL6R), IL6R (gene 3570)
Description: LTEA_HepaRG_IL6R: Life Technologies and Expression Analysis (LTEA) Assay for Interleukin 6 Receptor (IL6R) using HepaRG (AID 2283510). The method, boiled down: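 HepaRG, 48 h exposure, 8-pt half-log series, top 100 uM, 0.5% DMSO vehicle, duplicates. Read-out: TaqMan qRT-PCR of IL6R transcript, housekeeping-gene normalized. Gain or loss fitted relative to DMSO baseline.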

Read-out in assay [14]: Keratin 19 (KRT19), KRT19 (gene 3880)
Description: LTEA_HepaRG_KRT19: Life Technologies and Expression Analysis (LTEA) Assay for Keratin 19 (KRT19) using HepaRG (AID 2283512). In short, it runs like this:
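Differentiated human HepaRG cells, plated 48 h, were exposed in duplicate for 48 h in serum-free induction medium to eight half-log concentrations up to 100 uM in 0.5% DMSO. KRT19 mRNA was quantified by qRT-PCR, normalized to ACTB, GAPDH and POLR2A, and fitted bidirectionally versus DMSO.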

Read-out in assay [15]: JUN Transcription Factor, JUN (gene 3725)
Description: LTEA_HepaRG_JUN: Life Technologies and Expression Analysis (LTEA) Assay for JUN Transcription Factor using HepaRG (AID 2283513). The method, boiled down: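 HepaRG, 48 h exposure, 8-pt half-log series top 100 uM, 0.5% DMSO, duplicate. JUN mRNA by qRT-PCR (Fluidigm), housekeeping-normalized (ACTB/GAPDH/POLR2A); bidirectional curve fit vs DMSO baseline.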

Read-out in assay [16]: Lipase C (LIPC), LIPC (gene 3990)
Description: LTEA_HepaRG_LIPC: Life Technologies and Expression Analysis (LTEA) Assay for Lipase C (LIPC) using HepaRG (AID 2283514). In short, it runs like this:
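In this multiplexed gene-expression screen, human HepaRG cultures received test chemicals for 48 h across eight concentrations with 100 uM highest, in duplicate. Values reflect LIPC mRNA induction or suppression versus DMSO vehicle, from normalized qRT-PCR.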

Read-out in assay [17]: Lipoprotein lipase (LPL), LPL (gene 4023)
Description: LTEA_HepaRG_LPL: Life Technologies and Expression Analysis (LTEA) Assay for Lipoprotein lipase (LPL) using HepaRG (AID 2283515). The method, boiled down:
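Concentration-response testing used half-log steps from 100 uM in 0.5% DMSO on human HepaRG cells, 48 h, duplicate wells. Phenobarbital 1 mM served as induction control; LPL mRNA was normalized to ACTB, GAPDH, POLR2A.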

Read-out in assay [18]: MicroRNA 122 (MIR122), gene 406906
The assay can be described thus: LTEA_HepaRG_MIR122: Life Technologies and Expression Analysis (LTEA) Assay for MicroRNA 122 (MIR122) using HepaRG (AID 2283516). Note: the transcript read is the microRNA miR-122. The method, boiled down: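 qRT-PCR read-out (TaqMan, Fluidigm array), normalized to three housekeeping genes; HepaRG cells dosed 48 h at 8 concentrations up to 100 uM in 0.5% DMSO, duplicate; gain or loss fitted against DMSO baseline.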

Read-out in assay [19]: Potassium channel subfamily K member 1 (KCNK1), KCNK1 (gene 3775)
The assay can be described thus: LTEA_HepaRG_KCNK1: Life Technologies and Expression Analysis (LTEA) Assay for Potassium channel subfamily K member 1 (KCNK1) using HepaRG (AID 2283511). In short, it runs like this: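 Human HepaRG cultures receive test chemicals for 48 h in 0.5% DMSO, top concentration 100 uM with half-log dilutions. Induction or suppression of KCNK1 mRNA relative to DMSO is derived by bidirectional fitting of qRT-PCR data.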

Chain of Hypoxia-inducible factor 1-alpha (Homo sapiens) (Q16665 whole entry, looked up): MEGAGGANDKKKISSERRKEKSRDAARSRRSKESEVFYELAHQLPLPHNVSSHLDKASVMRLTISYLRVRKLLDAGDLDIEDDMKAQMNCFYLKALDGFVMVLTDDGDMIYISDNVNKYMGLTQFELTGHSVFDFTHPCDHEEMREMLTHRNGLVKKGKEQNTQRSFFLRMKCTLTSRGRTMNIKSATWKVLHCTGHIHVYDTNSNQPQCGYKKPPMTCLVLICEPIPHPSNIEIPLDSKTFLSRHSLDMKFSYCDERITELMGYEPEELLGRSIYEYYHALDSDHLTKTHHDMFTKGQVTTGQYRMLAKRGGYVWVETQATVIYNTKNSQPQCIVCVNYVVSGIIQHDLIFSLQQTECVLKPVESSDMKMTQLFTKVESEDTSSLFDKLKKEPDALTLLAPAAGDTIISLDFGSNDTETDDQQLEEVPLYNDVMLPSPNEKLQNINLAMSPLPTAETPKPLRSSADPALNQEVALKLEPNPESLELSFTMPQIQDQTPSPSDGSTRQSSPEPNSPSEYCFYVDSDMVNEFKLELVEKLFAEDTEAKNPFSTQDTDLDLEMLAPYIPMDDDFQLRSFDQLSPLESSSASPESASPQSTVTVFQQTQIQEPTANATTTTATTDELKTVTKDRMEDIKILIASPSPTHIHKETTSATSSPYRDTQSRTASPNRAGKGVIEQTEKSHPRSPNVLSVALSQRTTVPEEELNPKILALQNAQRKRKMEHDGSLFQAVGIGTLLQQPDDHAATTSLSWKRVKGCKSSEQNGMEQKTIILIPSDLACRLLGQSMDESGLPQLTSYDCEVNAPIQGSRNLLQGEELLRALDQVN

Consider `C=CCCCCCCCCCCCC`, for which the compound was called inactive in [1], in [2], in assay [3], in assay [4], in assay [5] and in [6]. The compound was classed as inactive (in assay [7]; in assay [8]; with HGF (gene 3082); in [9]; in assay [10]; in assay [11]). Also, the compound was called inactive in assay [12], in assay [13], in assay [14], in assay [15], in assay [16] and in assay [17]. Further, in assay [18], the call was inactive.
In the case of `Cn1cnc2c1c(=O)[nH]c(=O)n2C`, the compound was called inactive in [1], in assay [2], in assay [3], in assay [4], in assay [5] and in assay [6]. The result (in assay [8]; with HGF (gene 3082); in [9]; in assay [10]; in assay [11]; in assay [12]) was inactive. Further, the compound was classed as inactive in [13], in assay [14], in assay [15], in assay [16], in assay [17] and in assay [18].
With `CC(=O)[C@@]1(O)CC[C@H]2[C@@H]3CCC4=CC(=O)CC[C@]4(C)[C@H]3CC[C@@]21C`, the call in assay [1], in [2], in [3], in assay [4], in assay [5] and in assay [6] was inactive. Further, the compound was classed as inactive (in assay [8]; with HGF (gene 3082); in [9]; in assay [10]; in assay [11]; in [12]). For the same compound, the outcome in [13], in assay [19], in [14], in assay [15], in assay [16] and in [17] was inactive. Moreover, the compound was called inactive in assay [18].
For the compound `NC=O`, the call in assay [1], in [2], in [3], in assay [4], in assay [5] and in assay [6] was inactive. Also, the compound was called inactive (in [7]; in [8]; with HGF (gene 3082); in assay [9]; in assay [10]; in [11]). Further, the call in assay [12], in assay [13], in [19], in assay [14], in [15] and in assay [16] was inactive. Besides, the outcome in [17] and in assay [18] was inactive.
As to `CCCCCCCCCCCCCCCCO`, the compound was called inactive in [1], in assay [2], in assay [3], in assay [4], in assay [5] and in assay [6]. In addition, the result (in [7]; in assay [8]; with HGF (gene 3082); in assay [9]; in assay [10]; in assay [11]) was inactive. Besides, the compound was called inactive in assay [12], in [19], in [14], in assay [15], in [16] and in assay [17]. Besides, the result in [18] was inactive. Moreover, the half-maximal activity concentration (AC50) (as a rule, the midpoint of the concentration-response curve, whichever way the signal moves) in assay [13] is 50 µM (active).
Take `O=Cc1ccccc1C=O`: the call in assay [1], in assay [2], in assay [3], in assay [4], in assay [5] and in assay [6] was inactive. For the same compound, the result (in assay [7]; in [8]; in the assay with HGF (gene 3082); in assay [9]; in assay [10]; in assay [11]) was inactive. Further, the outcome in [12], in [13], in [19], in [14], in assay [15] and in assay [16] was inactive. In addition, the compound was called inactive in [17] and in assay [18].
